Holding throughout (details): mRNA level, 48 h; actives raise or lower the signal
Read-out in experiment [1]: Alkaline Phosphatase, Placental (ALPP) gene, ALPP (gene 250)
Nature of the experiment: LTEA_HepaRG_ALPP: Life Technologies and Expression Analysis (LTEA) Assay for Alkaline Phosphatase, Placental (ALPP) gene using HepaRG (AID 2283468). The method, boiled down:
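Using human liver HepaRG cells, chemicals are tested in duplicate over 48 h at half-log concentrations topping at 100 uM; phenobarbital 1 mM serves as induction control. ALPP mRNA change by qRT-PCR, bidirectional fit against vehicle.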

Read-out in experiment [2]: Bcl-2 (BAD) gene, BAD (gene 572)
Nature of the experiment: LTEA_HepaRG_BAD: Life Technologies and Expression Analysis (LTEA) Assay for Bcl-2 (BAD) gene using HepaRG (AID 2283469). The method, boiled down: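 BAD transcript change, measured by qRT-PCR against three housekeeping genes and fitted in both directions relative to 0.5% DMSO, after 48 h chemical treatment of human HepaRG liver cells at concentrations up to 100 uM.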

Read-out in experiment [3]: Bcl-2 (BAX) gene, BAX (gene 581)
As to the kind of experiment: LTEA_HepaRG_BAX: Life Technologies and Expression Analysis (LTEA) Assay for Bcl-2 (BAX) gene using HepaRG (AID 2283470). The method in brief: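 Differentiated HepaRG cells exposed 48 h in serum-free induction medium, eight half-log concentrations from 100 uM, in duplicate, 0.5% DMSO vehicle. BAX mRNA by TaqMan qRT-PCR, normalised to ACTB, GAPDH and POLR2A.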

Read-out in experiment [4]: adenosine kinase (ADK) gene, ADK (gene 132)
As to the kind of experiment: LTEA_HepaRG_ADK: Life Technologies and Expression Analysis (LTEA) Assay for adenosine kinase (ADK) gene using HepaRG (AID 2283471). The method, boiled down: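 Read-out is ADK transcript level measured by qRT-PCR and normalised to three housekeeping genes. Cells are human HepaRG, dosed for 48 h at up to 100 uM in 0.5% DMSO. Gain or loss of signal is fitted against DMSO controls.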

Read-out in experiment [5]: Alpha-fetoprotein (AFP) gene, AFP (gene 174)
As to the kind of experiment: LTEA_HepaRG_AFP: Life Technologies and Expression Analysis (LTEA) Assay for Alpha-fetoprotein (AFP) gene using HepaRG (AID 2283472). The method, boiled down: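 Differentiated human HepaRG cells exposed 48 h in serum-free induction medium, 8-point half-log series from 100 uM in 0.5% DMSO, duplicate. AFP mRNA by qRT-PCR, normalized to ACTB, GAPDH, POLR2A; bidirectional fit vs DMSO.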

Read-out in the next experiment: BCL2L11 (gene 10018)
Nature of the experiment: LTEA_HepaRG_BCL2L11: Life Technologies and Expression Analysis (LTEA) Assay for Bcl-2 (BCL2L11) gene using HepaRG (AID 2283473). The method, boiled down:
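Human hepatic HepaRG cultures are treated 48 h with test chemicals (maximum 100 uM, 0.5% DMSO vehicle). Expression of BCL2L11 is measured by qRT-PCR against ACTB, GAPDH and POLR2A, with activity in either direction scored relative to vehicle.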

Read-out in experiment [6]: Apolipoprotein A-V (APOA5) gene, APOA5 (gene 116519)
Nature of the experiment: LTEA_HepaRG_APOA5: Life Technologies and Expression Analysis (LTEA) Assay for Apolipoprotein A-V (APOA5) gene using HepaRG (AID 2283474). The method in brief: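 Concentration-response of APOA5 expression in HepaRG: eight half-log doses to 100 uM, 48 h, qRT-PCR normalized to ACTB/GAPDH/POLR2A, bidirectional fitting with 0.5% DMSO as baseline.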

Read-out in experiment [7]: Apoptosis regulator Bcl-2 (Homo sapiens) (UniProt P10415)
Nature of the experiment: LTEA_HepaRG_BCL2: Life Technologies and Expression Analysis (LTEA) Assay for Bcl-2 gene using HepaRG (AID 2283475). The method in brief:
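Differentiated human HepaRG cells in serum-free induction medium exposed 48 h, in duplicate, to 8-point half-log series from 100 uM in 0.5% DMSO. BCL2 mRNA by qRT-PCR (TaqMan/Fluidigm), normalized to ACTB, GAPDH, POLR2A; bidirectional fit against DMSO.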

Read-out in experiment [8]: Bcl-2 (BID) gene, BID (gene 637)
Nature of the experiment: LTEA_HepaRG_BID: Life Technologies and Expression Analysis (LTEA) Assay for Bcl-2 (BID) gene using HepaRG (AID 2283476). The method in brief:
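Gene expression by qRT-PCR in HepaRG cells after 48 h exposure, duplicate wells, eight half-log concentrations topping at 100 uM in 0.5% DMSO. Normalized to ACTB, GAPDH, POLR2A; bidirectional fitting relative to DMSO.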

Read-out in the next experiment: Caspase-3 (Homo sapiens) (UniProt P42574)
As to the kind of experiment: LTEA_HepaRG_CASP3: Life Technologies and Expression Analysis (LTEA) Assay for cysteine-aspartic acid protease (CASP3) using HepaRG (AID 2283477). The method, boiled down: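 Transcript-level assay: CASP3 mRNA in human HepaRG after 48 h treatment, eight half-log concentrations from 100 uM in 0.5% DMSO, quantified by qRT-PCR.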

Read-out in experiment [9]: Cytochrome P450 (CYP24A1), CYP24A1 (gene 1591)
As to the kind of experiment: LTEA_HepaRG_CYP24A1: Life Technologies and Expression Analysis (LTEA) Assay for Cytochrome P450 (CYP24A1) using HepaRG (AID 2283478). The method in brief:
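Gene expression of CYP24A1 by TaqMan qRT-PCR in HepaRG after 48 h treatment, highest concentration 100 uM; activity fitted in both directions relative to DMSO vehicle.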

Read-out in experiment [10]: Cytochrome P450 (CYP1A2), CYP1A2 (gene 1544)
Nature of the experiment: LTEA_HepaRG_CYP1A2: Life Technologies and Expression Analysis (LTEA) Assay for Cytochrome P450 (CYP1A2) using HepaRG (AID 2283479). The method, boiled down:
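In duplicate wells, HepaRG cultures maintained in 0.5% DMSO were treated 48 h across an 8-point, half-log series topping at 100 uM; phenobarbital (1 mM) served as induction control. Expression was read by qRT-PCR.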

Read-out in experiment [11]: cysteine-aspartic acid protease (CASP8), CASP8 (gene 841)
Nature of the experiment: LTEA_HepaRG_CASP8: Life Technologies and Expression Analysis (LTEA) Assay for cysteine-aspartic acid protease (CASP8) using HepaRG (AID 2283480). The method, boiled down:
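HepaRG, 48 h exposure, duplicate wells; 8 conc, half-log from 100 uM, 0.5% DMSO. Serum-free induction medium. CASP8 mRNA by TaqMan qRT-PCR, norm. ACTB/GAPDH/POLR2A; gain/loss fitted vs DMSO.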

Read-out in experiment [12]: Cytochrome P450 (CYP2B6), CYP2B6 (gene 1555)
As to the kind of experiment: LTEA_HepaRG_CYP2B6: Life Technologies and Expression Analysis (LTEA) Assay for Cytochrome P450 (CYP2B6) using HepaRG (AID 2283481). The method in brief: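 Human HepaRG, 48 h dosing, 0.5% DMSO vehicle, top dose 100 uM. CYP2B6 transcript by qRT-PCR, housekeeping-normalized, bidirectional curve fit.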

Read-out in experiment [13]: Cytochrome P450 2C19 (Homo sapiens) (UniProt P33261)
As to the kind of experiment: LTEA_HepaRG_CYP2C19: Life Technologies and Expression Analysis (LTEA) Assay for CYP2C19 using HepaRG (AID 2283482). The method in brief:
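Endpoint: CYP2C19 mRNA change, bidirectional fit vs 0.5% DMSO. Cells: HepaRG, 48 h exposure, eight-point series topping at 100 uM. Quantitation: qRT-PCR normalized to ACTB, GAPDH, POLR2A.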

Read-out in a further experiment: CYP2C8 (gene 1558)
Nature of the experiment: LTEA_HepaRG_CYP2C8: Life Technologies and Expression Analysis (LTEA) Assay for CYP2C8 using HepaRG (AID 2283483). The method in brief:
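CYP2C8 mRNA induction or loss, by qRT-PCR normalized to ACTB/GAPDH/POLR2A, is read in HepaRG cells after 48 h treatment. Concentrations run from 100 uM down in half-log dilutions, with 0.5% DMSO as vehicle and baseline.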

Read-out in the next experiment: CYP2C9 (gene 1559)
As to the kind of experiment: LTEA_HepaRG_CYP2C9: Life Technologies and Expression Analysis (LTEA) Assay for CYP2C9 using HepaRG (AID 2283484). The method, boiled down:
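Cells plated 48 h, switched to serum-free induction medium, then treated in duplicate for 48 h at eight concentrations (max 100 uM, 0.5% DMSO). RNA then analysed by qRT-PCR for CYP2C9; curves fitted in both directions relative to DMSO.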

Read-out in the next experiment: CYP2E1 (gene 1571)
As to the kind of experiment: LTEA_HepaRG_CYP2E1: Life Technologies and Expression Analysis (LTEA) Assay for CYP2E1 using HepaRG (AID 2283485). The method in brief: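 HepaRG cells, plated 48 h, then exposed 48 h in serum-free induction medium to eight half-log concentrations from 100 uM in 0.5% DMSO, duplicate. CYP2E1 mRNA by qRT-PCR, normalized to ACTB/GAPDH/POLR2A; bidirectional fit versus DMSO.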

Read-out in a further experiment: CYP4A11 (gene 1579)
Nature of the experiment: LTEA_HepaRG_CYP4A11: Life Technologies and Expression Analysis (LTEA) Assay for CYP4A11 using HepaRG (AID 2283486). The method in brief: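 Human hepatic HepaRG cultures receive duplicate 48 h exposures across a concentration-response series topping at 100 uM. Expression changes in CYP4A11 are measured by qRT-PCR relative to DMSO controls.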

Read-out in experiment [14]: Cytochrome P450 3A4 (Homo sapiens) (UniProt P08684)
As to the kind of experiment: LTEA_HepaRG_CYP3A4: Life Technologies and Expression Analysis (LTEA) Assay for CYP3A4 using HepaRG (AID 2283487). The method, boiled down: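 HepaRG, 48 h exposure, 8-pt CRC from 100 uM (half-log), 0.5% DMSO, duplicates; serum-free induction medium. Readout: CYP3A4 mRNA, qRT-PCR, ACTB/GAPDH/POLR2A normalization. Bidirectional fit vs DMSO.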

Structures are written as SMILES. Activity calls are given as the source filed them. The calls were made as follows: active = hit-call score of the fitted dose curve at least 0.9, where 1 is the maximum; inactive = score below 0.9.

Sequence of Apoptosis regulator Bcl-2 (Homo sapiens) (P10415 whole entry, looked up): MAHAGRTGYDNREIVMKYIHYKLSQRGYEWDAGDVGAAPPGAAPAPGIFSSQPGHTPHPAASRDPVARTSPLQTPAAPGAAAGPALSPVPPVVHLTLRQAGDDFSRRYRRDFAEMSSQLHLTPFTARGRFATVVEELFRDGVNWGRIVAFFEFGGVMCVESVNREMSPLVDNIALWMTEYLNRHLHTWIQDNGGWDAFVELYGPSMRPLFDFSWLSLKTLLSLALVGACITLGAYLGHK
Sequence of Cytochrome P450 3A4 (Homo sapiens) (P08684 whole entry, looked up): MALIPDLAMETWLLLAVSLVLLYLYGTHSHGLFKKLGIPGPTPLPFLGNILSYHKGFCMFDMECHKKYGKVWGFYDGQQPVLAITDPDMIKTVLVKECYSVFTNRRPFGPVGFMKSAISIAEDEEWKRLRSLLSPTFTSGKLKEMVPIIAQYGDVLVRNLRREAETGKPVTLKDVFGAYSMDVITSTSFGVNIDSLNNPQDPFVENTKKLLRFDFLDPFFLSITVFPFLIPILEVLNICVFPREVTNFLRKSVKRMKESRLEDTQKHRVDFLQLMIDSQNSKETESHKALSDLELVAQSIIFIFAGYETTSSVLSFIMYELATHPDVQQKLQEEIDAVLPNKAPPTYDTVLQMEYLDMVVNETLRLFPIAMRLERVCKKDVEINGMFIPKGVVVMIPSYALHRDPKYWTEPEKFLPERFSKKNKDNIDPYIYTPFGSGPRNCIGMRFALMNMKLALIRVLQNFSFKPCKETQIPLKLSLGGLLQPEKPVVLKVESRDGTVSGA
Sequence of Cytochrome P450 2C19 (Homo sapiens) (P33261 whole entry, looked up): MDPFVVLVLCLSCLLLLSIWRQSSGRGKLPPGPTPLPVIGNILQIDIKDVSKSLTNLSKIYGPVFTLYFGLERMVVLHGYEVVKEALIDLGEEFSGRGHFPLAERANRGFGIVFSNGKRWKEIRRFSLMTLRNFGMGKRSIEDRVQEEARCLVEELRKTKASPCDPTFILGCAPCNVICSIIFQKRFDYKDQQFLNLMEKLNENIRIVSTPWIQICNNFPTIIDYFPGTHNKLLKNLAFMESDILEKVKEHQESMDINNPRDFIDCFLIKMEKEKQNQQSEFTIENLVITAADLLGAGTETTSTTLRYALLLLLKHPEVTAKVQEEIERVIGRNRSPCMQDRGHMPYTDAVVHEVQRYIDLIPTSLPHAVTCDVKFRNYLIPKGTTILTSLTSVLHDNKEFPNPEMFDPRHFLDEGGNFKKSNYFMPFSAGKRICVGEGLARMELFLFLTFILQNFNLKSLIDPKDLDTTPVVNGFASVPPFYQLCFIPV
Sequence of Caspase-3 (Homo sapiens) (P42574 whole entry, looked up): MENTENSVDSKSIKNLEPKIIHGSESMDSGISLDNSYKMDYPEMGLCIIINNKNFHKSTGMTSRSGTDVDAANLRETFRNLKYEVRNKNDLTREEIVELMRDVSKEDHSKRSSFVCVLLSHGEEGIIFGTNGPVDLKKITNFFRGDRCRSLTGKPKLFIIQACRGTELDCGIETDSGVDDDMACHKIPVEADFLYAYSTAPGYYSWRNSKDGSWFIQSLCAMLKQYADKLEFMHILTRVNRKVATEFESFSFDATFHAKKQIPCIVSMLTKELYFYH

For `O=S(=O)(O)C(F)(F)C(F)(F)C(F)(F)C(F)(F)C(F)(F)C(F)(F)F`, the compound was classed as inactive (in experiment [1]; in experiment [2]; in [3]; in [4]; in experiment [5]; with BCL2L11 (gene 10018)). For the same compound, the compound was classed as inactive (in experiment [7]; in [8]; in the experiment with Caspase-3 (Homo sapiens); in experiment [9]; in [10]; in [11]). In the experiment with CYP2E1 (gene 1571), the call was inactive. Moreover, the AC50 in [6] was 3.42 µM (active); in experiment [12], 24.6 µM (active); in [13], 32 µM (active); with CYP2C8 (gene 1558) it was 50 µM (active); in the experiment with CYP2C9 (gene 1559) it was 6.28 µM (active); with CYP4A11 (gene 1579), 22.8 µM (active). Besides, the AC50 in experiment [14] is 34.9 µM (active).
As to `O=C(NC(=O)c1c(F)cccc1F)Nc1cc(Cl)c(OC(F)(F)C(F)F)c(Cl)c1`, the compound was called inactive (in [1]; in experiment [2]; in experiment [3]; in [4]; in [5]; with BCL2L11 (gene 10018)). Besides, the result (in experiment [6]; in experiment [7]; in the experiment with Caspase-3 (Homo sapiens); in [9]; in experiment [11]; in experiment [12]) was inactive. In addition, the compound was called inactive (in experiment [13]; in the experiment with CYP2C8 (gene 1558); with CYP2C9 (gene 1559); with CYP4A11 (gene 1579); in [14]). Besides, the figures for the AC50 (in experiment [10]; with CYP2E1 (gene 1571)) were 3.63 µM (active) and 11.6 µM (active), respectively.
As to `Clc1ccc(C(Cl)(Cl)Cl)cc1`, the result (in [1]; in experiment [2]; in experiment [3]; in [4]; in experiment [5]; with BCL2L11 (gene 10018)) was inactive. In addition, the compound was called inactive (in experiment [6]; in [7]; with Caspase-3 (Homo sapiens); in experiment [9]; in experiment [10]; in experiment [11]). The compound was called inactive (in [12]; in [13]; in the experiment with CYP2C8 (gene 1558); in the experiment with CYP2C9 (gene 1559); in the experiment with CYP2E1 (gene 1571); in the experiment with CYP4A11 (gene 1579)). In addition, the compound was called inactive in [14].

These data come from PubChem BioAssay (EPA / NIEHS).
